In PubChem BioAssay:
Active and inactive are the calls of the source.

Tests used:
[1] = tested on: PRMT1 (protein arginine N-methyltransferase 1); test: PRMT1 binders on small-molecule microarrays, primary screen, biochemical, small-molecule microarray, 635 nm fluorescence (AID 1088); details: small-molecule microarray binding, higher = more signal;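 further: binding of Prmt1 protein to compounds spotted on small-molecule microarray slides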
[2] = yeast growth modulation, basal conditions, primary screen, YJM789 clinical isolate, OD600, 24 h (AID 1089);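 further: growth of clinical yeast isolate S. cerevisiae YJM 789 seeded 1000 cells per well; test concentration not given here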; details: S. cerevisiae YJM789 growth, higher = more signal, called active from +8 up or from −8 down
[3] = fission yeast growth modulation, primary screen, strain 972, OD600, 24 h, no modulator (AID 1090);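 further: basal condition with compound alone and no growth modifier present; test concentration not given here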; details: S. pombe 972 growth, higher = more signal, called active from +8 up or from −8 down
[4] = S. cerevisiae growth modulation with rapamycin, primary screen, strain BY4716, OD600, 96 h (AID 1091); details: higher = more signal, called active from +8 up or from −8 down; further: test concentration not given here
[5] = target: Torsin-1A-interacting protein 2 (Homo sapiens) (UniProt Q8NFQ8); test: LULL1 binders on small-molecule microarray, primary screen, cell lysate, human LULL1 lysate, 635/667 nm fluorescence (AID 1092); details: hLULL1 lysate binding, 635 nm fluorescence, higher = more signal;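 further: probe is lysate of COS7 cells overexpressing human LULL1; score merges per-feature 667 nm fluorescence with signal-to-noise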
Sequence of Torsin-1A-interacting protein 2 (Homo sapiens) (Q8NFQ8 whole entry, looked up): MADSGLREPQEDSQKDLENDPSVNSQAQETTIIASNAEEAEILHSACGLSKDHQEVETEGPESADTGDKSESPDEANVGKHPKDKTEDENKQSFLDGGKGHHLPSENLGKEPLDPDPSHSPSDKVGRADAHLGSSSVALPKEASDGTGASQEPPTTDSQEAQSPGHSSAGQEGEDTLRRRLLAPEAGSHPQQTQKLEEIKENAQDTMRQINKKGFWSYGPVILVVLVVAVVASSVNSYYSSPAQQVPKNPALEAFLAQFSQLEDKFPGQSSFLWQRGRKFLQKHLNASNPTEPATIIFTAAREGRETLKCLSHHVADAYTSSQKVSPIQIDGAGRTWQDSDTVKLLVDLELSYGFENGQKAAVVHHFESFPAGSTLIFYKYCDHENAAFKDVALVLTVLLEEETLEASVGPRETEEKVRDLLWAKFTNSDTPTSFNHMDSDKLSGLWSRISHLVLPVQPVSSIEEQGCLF

[6] = E. coli growth modulation, two-sided OD650, primary screen, E. coli filamentation project, strain DRC41, 24 h (AID 1093); details: OD650, 24 h, higher = more signal, called active from +8 up or from −8 down;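 further: MC1000 strain lacking acrAB efflux and sulA so SOS filamentation is blocked; test concentration not given here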
[7] = small-molecule microarray binders of probe aLefty2, primary screen, biochemical, biotinylated probe, 635/667 nm fluorescence (AID 1094); details: higher = more signal;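 further: score merges spot fluorescence near 667 nm with spot signal-to-noise ratio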
[8] = tested on: Noggin (protein binding on small-molecule microarray); test: Noggin binders on small-molecule microarray, primary screen, biochemical, 635/667 nm fluorescence (AID 1095); details: 635 nm fluorescence, higher = more signal;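 further: score merges 667 nm feature fluorescence with signal to noise over triplicate slides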
[9] = target: Neurogenic locus notch homolog protein 3 (Homo sapiens) (UniProt Q9UM47); test: NOTCH3 binders on small-molecule microarray, primary screen, biochemical, 635/667 nm fluorescence (AID 1096); details: NOTCH3 binding, 635 nm fluorescence, higher = more signal
Sequence of Neurogenic locus notch homolog protein 3 (Homo sapiens) (Q9UM47 whole entry, looked up): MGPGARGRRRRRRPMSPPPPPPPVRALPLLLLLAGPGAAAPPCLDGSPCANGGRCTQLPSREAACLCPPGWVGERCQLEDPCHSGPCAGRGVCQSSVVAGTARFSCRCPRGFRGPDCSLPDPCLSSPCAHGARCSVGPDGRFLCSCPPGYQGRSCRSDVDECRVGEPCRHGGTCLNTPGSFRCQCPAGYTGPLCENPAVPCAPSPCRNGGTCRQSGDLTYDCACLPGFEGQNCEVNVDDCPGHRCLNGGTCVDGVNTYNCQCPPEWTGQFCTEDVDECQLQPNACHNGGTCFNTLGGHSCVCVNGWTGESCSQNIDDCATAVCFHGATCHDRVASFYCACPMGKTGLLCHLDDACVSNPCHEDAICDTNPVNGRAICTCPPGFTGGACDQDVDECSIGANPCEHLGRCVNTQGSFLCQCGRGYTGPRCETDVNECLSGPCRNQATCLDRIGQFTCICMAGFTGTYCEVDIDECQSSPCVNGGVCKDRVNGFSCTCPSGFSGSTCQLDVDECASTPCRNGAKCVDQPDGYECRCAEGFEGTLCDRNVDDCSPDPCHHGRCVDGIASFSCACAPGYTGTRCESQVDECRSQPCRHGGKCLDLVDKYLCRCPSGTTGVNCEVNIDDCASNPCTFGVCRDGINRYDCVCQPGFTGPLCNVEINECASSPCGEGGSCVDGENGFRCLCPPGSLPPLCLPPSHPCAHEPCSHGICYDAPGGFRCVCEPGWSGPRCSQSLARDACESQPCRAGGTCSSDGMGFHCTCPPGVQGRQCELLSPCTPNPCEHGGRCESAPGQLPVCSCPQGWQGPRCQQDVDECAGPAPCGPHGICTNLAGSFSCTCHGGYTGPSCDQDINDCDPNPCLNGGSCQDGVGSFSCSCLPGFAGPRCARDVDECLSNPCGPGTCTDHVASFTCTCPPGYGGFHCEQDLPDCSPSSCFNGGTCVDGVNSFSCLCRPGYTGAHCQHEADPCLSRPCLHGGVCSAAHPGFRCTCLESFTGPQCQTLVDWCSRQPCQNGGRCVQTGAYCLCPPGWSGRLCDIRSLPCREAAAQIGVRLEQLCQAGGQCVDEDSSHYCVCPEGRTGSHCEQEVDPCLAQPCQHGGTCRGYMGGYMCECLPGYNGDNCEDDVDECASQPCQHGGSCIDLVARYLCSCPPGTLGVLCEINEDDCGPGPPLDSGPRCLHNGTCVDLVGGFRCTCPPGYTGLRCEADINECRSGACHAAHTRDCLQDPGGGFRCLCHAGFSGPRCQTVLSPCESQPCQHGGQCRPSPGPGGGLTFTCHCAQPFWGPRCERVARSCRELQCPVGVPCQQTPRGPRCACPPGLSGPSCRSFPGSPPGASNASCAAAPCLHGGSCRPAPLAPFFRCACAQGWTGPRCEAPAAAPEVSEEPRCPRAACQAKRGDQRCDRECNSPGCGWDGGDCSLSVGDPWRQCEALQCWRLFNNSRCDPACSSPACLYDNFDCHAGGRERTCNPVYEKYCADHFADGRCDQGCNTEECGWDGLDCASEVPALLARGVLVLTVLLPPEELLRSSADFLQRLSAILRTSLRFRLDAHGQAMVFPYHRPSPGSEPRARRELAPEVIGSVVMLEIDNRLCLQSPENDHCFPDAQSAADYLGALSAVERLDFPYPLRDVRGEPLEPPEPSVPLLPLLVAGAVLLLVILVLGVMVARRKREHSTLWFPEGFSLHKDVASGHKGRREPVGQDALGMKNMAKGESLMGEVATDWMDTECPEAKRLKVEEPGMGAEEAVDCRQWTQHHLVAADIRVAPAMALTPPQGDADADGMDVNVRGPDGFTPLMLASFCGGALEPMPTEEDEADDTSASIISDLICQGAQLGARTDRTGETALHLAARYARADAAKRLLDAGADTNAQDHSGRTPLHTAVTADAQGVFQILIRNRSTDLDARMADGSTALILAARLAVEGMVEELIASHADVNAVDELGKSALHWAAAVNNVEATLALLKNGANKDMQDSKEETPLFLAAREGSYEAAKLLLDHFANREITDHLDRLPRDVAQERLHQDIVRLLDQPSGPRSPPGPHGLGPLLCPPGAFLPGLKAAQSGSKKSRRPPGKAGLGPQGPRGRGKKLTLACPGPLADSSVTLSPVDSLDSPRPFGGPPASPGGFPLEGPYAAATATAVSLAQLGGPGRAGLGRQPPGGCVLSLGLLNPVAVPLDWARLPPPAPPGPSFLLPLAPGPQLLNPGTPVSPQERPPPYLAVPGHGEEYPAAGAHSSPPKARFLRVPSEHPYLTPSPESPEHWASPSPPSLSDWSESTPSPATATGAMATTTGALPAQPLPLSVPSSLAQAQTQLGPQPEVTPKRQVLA

[10] = small-molecule microarray binders of probe aEGFR, primary screen, biochemical, biotinylated probe, 635/667 nm fluorescence (AID 1097); details: higher = more signal;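 further: probe is a biotinylated anti-EGFR antibody binding compounds printed on slides; score combines fluorescence near 667 nm and signal to noise of each spot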
[11] = tested on: Plasmodium falciparum Sir2 (PF13_0152, Sir2A); test: pfSir2 binders on small-molecule microarrays, primary screen, biochemical, small-molecule microarray, 635 nm fluorescence (AID 1098); details: small-molecule microarray binding, fluorescence 635 nm; higher = more signal;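 further: score merges spot fluorescence intensity with its signal-to-noise ratio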
[12] = small-molecule microarray binders of probe aDKK1, primary screen, biochemical, biotinylated probe, 635/667 nm fluorescence (AID 1099); details: higher = more signal;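 further: score merges 667nm spot fluorescence with signal to noise across triplicate slides; reference of the scale not given here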
[13] = small-molecule microarray binders of probe aCHRDL2, primary screen, biochemical, biotinylated probe, 635/667 nm fluorescence (AID 1100); details: higher = more signal
[14] = splicing luciferase reporter signal modulators, primary screen, spliceosome inhibition project, cell-based, HEK293, splice +/- reporter (AID 1101); details: luminescence, 24 h, higher = more signal, called active from +8 up or from −8 down;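 further: HEK293 cells carrying a splicing-competent luciferase reporter gene; test concentration not given here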
[15] = target: Fibroblast growth factor 10 (Homo sapiens) (UniProt O15520); test: FGF10 binders on small-molecule microarrays, primary screen, biochemical, small-molecule microarray, 635 nm fluorescence (AID 1102); details: FGF10 binding, fluorescence 635 nm, higher = more signal
Sequence of Fibroblast growth factor 10 (Homo sapiens) (O15520 whole entry, looked up): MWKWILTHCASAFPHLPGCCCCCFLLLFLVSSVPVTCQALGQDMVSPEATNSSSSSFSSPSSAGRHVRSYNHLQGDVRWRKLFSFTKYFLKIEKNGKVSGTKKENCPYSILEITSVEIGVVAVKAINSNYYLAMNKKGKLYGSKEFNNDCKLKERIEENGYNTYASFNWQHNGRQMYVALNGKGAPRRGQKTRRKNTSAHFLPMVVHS

[16] = tested on: glycogen synthase kinase-3 (GSK3A per assay name; protocol says GSK3B); test: GSK3 binders on small-molecule microarrays, primary screen, biochemical, small-molecule microarray, 635 nm fluorescence, GSK3A (AID 1103); details: small-molecule microarray binding, fluorescence 635 nm; higher = more signal; further: the record names both GSK3A and GSK3B
[17] = target: Epidermal growth factor receptor (Homo sapiens) (UniProt P00533); test: EGFR binders on small-molecule microarrays, primary screen, biochemical, small-molecule microarray, 635 nm fluorescence (AID 1104); details: EGFR binding, higher = more signal;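 further: score merges 667 nm emission intensity with spot signal to noise over triplicate slides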
Sequence of Epidermal growth factor receptor (Homo sapiens) (P00533 whole entry, looked up): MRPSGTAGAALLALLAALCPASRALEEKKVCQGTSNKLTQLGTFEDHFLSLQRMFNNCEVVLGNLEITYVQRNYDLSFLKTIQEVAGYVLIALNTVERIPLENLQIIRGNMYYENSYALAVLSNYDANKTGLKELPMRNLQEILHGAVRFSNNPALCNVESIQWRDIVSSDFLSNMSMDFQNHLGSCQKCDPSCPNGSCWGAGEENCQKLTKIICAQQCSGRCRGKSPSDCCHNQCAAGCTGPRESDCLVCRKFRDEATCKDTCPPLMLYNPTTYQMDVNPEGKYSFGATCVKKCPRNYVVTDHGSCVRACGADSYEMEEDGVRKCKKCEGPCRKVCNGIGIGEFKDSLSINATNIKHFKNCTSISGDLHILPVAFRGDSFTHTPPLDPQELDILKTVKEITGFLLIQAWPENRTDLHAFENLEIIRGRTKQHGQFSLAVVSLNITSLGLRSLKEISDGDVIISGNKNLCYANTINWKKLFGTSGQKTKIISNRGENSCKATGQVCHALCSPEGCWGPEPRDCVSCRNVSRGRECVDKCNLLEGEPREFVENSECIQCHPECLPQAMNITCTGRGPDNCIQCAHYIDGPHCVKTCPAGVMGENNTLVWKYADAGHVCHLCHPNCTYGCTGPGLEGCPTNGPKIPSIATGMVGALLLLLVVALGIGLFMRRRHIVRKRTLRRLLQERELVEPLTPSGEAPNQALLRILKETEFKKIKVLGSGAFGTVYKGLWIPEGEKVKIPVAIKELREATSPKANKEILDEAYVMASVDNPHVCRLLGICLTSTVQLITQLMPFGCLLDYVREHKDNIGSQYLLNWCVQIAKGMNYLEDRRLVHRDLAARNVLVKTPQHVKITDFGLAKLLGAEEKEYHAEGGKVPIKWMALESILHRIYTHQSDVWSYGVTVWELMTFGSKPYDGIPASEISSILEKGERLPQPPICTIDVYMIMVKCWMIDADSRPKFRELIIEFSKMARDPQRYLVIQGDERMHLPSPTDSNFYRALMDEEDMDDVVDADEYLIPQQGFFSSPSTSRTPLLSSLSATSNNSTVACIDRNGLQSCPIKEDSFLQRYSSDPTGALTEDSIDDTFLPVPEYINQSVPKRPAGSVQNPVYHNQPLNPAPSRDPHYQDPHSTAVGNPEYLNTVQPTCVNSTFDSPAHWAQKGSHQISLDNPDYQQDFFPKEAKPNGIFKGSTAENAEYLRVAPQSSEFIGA

[18] = target: Follistatin-related protein 3 (Homo sapiens) (UniProt O95633); test: FSTL3 binders on small-molecule microarrays, primary screen, biochemical, small-molecule microarray, 635 nm fluorescence (AID 1105); details: FSTL3 binding, higher = more signal;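 further: score merges emission near 667 nm and signal to noise per printed spot across three slides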
Sequence of Follistatin-related protein 3 (Homo sapiens) (O95633 whole entry, looked up): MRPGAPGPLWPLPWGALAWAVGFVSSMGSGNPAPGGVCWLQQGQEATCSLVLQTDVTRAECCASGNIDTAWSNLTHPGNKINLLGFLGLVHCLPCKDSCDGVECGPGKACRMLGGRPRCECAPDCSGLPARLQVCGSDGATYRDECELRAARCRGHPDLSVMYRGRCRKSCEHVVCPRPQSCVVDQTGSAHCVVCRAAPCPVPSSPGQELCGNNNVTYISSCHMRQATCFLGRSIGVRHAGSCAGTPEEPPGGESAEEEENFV

[19] = target: Dickkopf-related protein 1 (Homo sapiens) (UniProt O94907); test: DKK1 binders on small-molecule microarrays, primary screen, biochemical, small-molecule microarray, 635 nm fluorescence scan (AID 1106); details: DKK1 binding, higher = more signal;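 further: score merges emission near 667 nm with signal to noise over three replicate slides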
Sequence of Dickkopf-related protein 1 (Homo sapiens) (O94907 whole entry, looked up): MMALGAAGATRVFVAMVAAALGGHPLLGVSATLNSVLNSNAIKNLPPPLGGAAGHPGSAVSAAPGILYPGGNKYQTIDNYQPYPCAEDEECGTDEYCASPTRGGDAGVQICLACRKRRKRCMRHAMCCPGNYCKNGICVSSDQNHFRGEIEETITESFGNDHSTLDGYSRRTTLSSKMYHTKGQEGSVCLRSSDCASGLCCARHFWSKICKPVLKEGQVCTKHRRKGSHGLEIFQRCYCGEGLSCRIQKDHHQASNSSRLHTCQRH

[20] = tested on: Inhibin beta A chain (activin A); test: INHBA (activin A) binders on microarrays, primary screen, biochemical, small-molecule microarray, 635 nm fluorescence scan (AID 1107); details: small-molecule microarray binding, higher = more signal;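 further: mouse activin A protein probed at 4.33 µg/mL on printed slides; score merges bound-protein fluorescence near 667 nm with spot signal-to-noise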

SMILES | composite z-score [1] | z-score [2] | z-score [3] | z-score [4] | composite z-score [5] | z-score [6] | composite z-score [7] | composite z-score [8] | composite z-score [9] | composite z-score [10] | composite z-score [11] | composite z-score [12] | composite z-score [13] | z-score [14] | composite z-score [15] | composite z-score [16] | composite z-score [17] | composite z-score [18] | composite z-score [19] | composite z-score [20]
O=C1C2C=CC(C(O)c3ccc(Br)cc3)N(n3cnnc3)C2C(=O)N1Cc1ccccc1 (stereo not given) | 1.56 | -26.6 (active) | -16 (active) | 0.881 (inactive) | 2.83 | -0.415 (inactive) | 0.126 | 0.57 | 1.03 | 0.115 | 1.11 | 0.578 | 0.479 | 0.696 (inactive) | 0.946 | 1.07 | 0.406 | 0.819 | 0.0363 | -0.0003
CN(C)CCCCNC(=O)[C@@H]1C[C@@H]2C(=O)N[C@@H](CCCCN)C(=O)N2[C@@H]1c1cccc(OCCO)c1 | 1.02 | -0.0533 (inactive) | 0.286 (inactive) | -0.363 (inactive) | 3.58 | -0.285 (inactive) | 0.197 | -0.989 | 0.37 | -0.223 | 1.9 | 0.123 | 0.74 | -0.239 (inactive) | -0.383 | 0.0265 | -1.22 | -0.795 | -0.988 | 0.0049
COc1ccc([Si](C)(C)[C@@H]2[C@@H](CCO)O[C@]3(C(=O)N(Cc4cccc(N5CCCCC5=O)c4)c4ccccc43)[C@H]2C)cc1 | 1.56 | 2.34 (inactive) | -0.486 (inactive) | 5.16 (inactive) | 2.54 | -0.0838 (inactive) | -0.0915 | 1.22 | 1.09 | -0.0442 | 1.06 | -0.0212 | 0.113 | -2.96 (inactive) | 1.04 | 0.971 | 0.319 | 1 | 0.404 | 0.764
CC(C)NC(=O)[C@@H]1c2ccccc2C(=O)N(C2CCCCC2)[C@H]1c1ccc(CO)cc1 | 0.4 | -0.455 (inactive) | 0.0765 (inactive) | 0.13 (inactive) | 1.48 | 0.0495 (inactive) | 0.25 | -0.123 | 0.108 | 0.262 | 0.576 | 0.678 | 0.919 | 0.0672 (inactive) | 0.902 | 0.889 | 0.101 | 0.28 | -0.161 | 0.445
C=CCNC(=O)[C@H]1[C@@H]2C(=O)O[C@@H](c3ccccc3)[C@@H](c3ccccc3)N2[C@@H](c2ccc(O)cc2)[C@]12C(=O)Nc1ccc(C#Cc3ccc(OC)cc3)cc12 | 1.49 | -0.209 (inactive) | 1.14 (inactive) | 0.832 (inactive) | 2.86 | -0.451 (inactive) | 0.369 | 0.41 | 1.12 | 0.469 | 1.53 | 0.257 | 0.536 | 0.338 (inactive) | 0.782 | 1.23 | 0.728 | 1.21 | 0.94 | -0.13
COCCOC(=O)N1C(=O)[C@@]2(c3cc(C#Cc4ccc(OC)cc4)ccc31)[C@H](c1ccc(OCCO)cc1)N1[C@H](c3ccccc3)[C@H](c3ccccc3)OC(=O)[C@H]1[C@@H]2C(=O)N1CCc2cc(OC)c(OC)cc2C1 | 1.56 | 2.81 (inactive) | 1.39 (inactive) | 7.07 (inactive) | 0.434 | 1.56 (inactive) | -0.202 | 1.28 | 1.12 | -0.02 | 1.41 | -0.126 | -0.227 | -0.355 (inactive) | 0.812 | 1.12 | 0.463 | 1.3 | 0.435 | 0.273
C=CC[C@@]1(C(=O)NCc2ccccc2)N=C(c2ccc(OCCCO)cc2)O[C@@H]1c1ccccc1CN=[N+]=[N-] | 0.985 | 0.371 (inactive) | 1.68 (inactive) | 4.84 (inactive) | 3.17 | -0.759 (inactive) | 0.418 | 0.0824 | 0.901 | 0.0149 | 1.1 | 0.9 | 0.953 | 0.147 (inactive) | 1.15 | 0.0389 | -0.282 | 0.849 | 0.0805 | 0.835
CN1C(=O)C2C=CC(C(O)C=Cc3ccc([N+](=O)[O-])cc3)N(N3CCCCC3)C2C1=O (stereo not given) | 1.09 | -0.704 (inactive) | -7.07 (inactive) | -0.476 (inactive) | 2.79 | -1.33 (inactive) | 0.859 | 0.38 | 1.06 | 0.789 | 1.38 | 1.6 | 1.34 | 1.47 (inactive) | 0.928 | 1.28 | 0.726 | 1.1 | 0.256 | 1.35
O=C1C[C@@](C(=O)O)(c2ccc([N+](=O)[O-])cc2)[C@@H](c2ccc(CO)cc2I)N1C1CCCCC1 | 0.222 | -1.09 (inactive) | -6.54 (inactive) | 0.173 (inactive) | 2.54 | 2.15 (inactive) | 0.0539 | 0.373 | 1.06 | -0.0828 | 1.24 | -0.162 | 0.862 | -2.72 (inactive) | 1.27 | -0.428 | 0.126 | 0.596 | -0.605 | 0.775
CN1C(=O)C2C=CC(C(O)c3ccc(Br)cc3)N(Nc3ccccc3)C2C1=O (stereo not given) | -0.897 | 0.947 (inactive) | -0.0449 (inactive) | 0.878 (inactive) | 1.27 | -0.54 (inactive) | 0.296 | -1.48 | -1.17 | -0.0594 | -0.186 | 0.528 | 1.03 | 1.11 (inactive) | -0.583 | -1.21 | -1.3 | -1.09 | -1.49 | 1.12
